# Measurements from the supplement of paper PMC6555819.
# Tested on: PPARg:RXRa 270nM:90nM, anti-RXR (NR concentration 270 nM, RXRa partner concentration 90 nM)
# Assay: PBM binding z-score (relative to random genomic background probes); higher = stronger binding; sequences stand for … in GC…GCGATTGACAGCGTAGAATGAAGG
# How it was run: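 Binding z-scores were set against random background probes. The data came from custom Agilent 4×180K protein-binding microarrays carrying double-stranded probes with 34-nt variable regions, incubated 1 h with ligand-free nuclear receptor dimers. Partner-specific antibodies detected binding, and scanned fluorescence was regression-normalized.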
row,Sequence,PBM binding z-score
1,CGTCCAAGGTCATTGGAGGTCAGTGAAGACAGAT,5.76
2,CCTTACGGGTCACTGACAGGTTATAGCGTTTGGA,4.32
3,TAGCCTAGGTCATTCAGGGGCAAGTATAGAAAGC,2.67
4,AGAATGAGGTTACCAAAGTTCAGGGAAACGCTTG,4.08
5,ATATGTAGGTTATCTGGGGTCATTCAGACTAGGC,5.84
6,GATATAGGGTCAGCTAGAGGCCAGAGTATGGAAA,3.86
7,CCTTACGGGTCACGAGGTTGTAGCACGACGAGCG,6.12
8,ATCGAAAGGTCGTGAGGTAAGTATACAGAAAGGC,4.37
9,CCTAGCAGGCCAATCTAGGTCACTCAAGGCTTGA,2.47
10,ACTTACGGGTCTACGAGGTTATAGCACGCGTATA,0.426
11,CAAACTAGGTCACAAAAGGTCAAAGTCGAATGAC,8.38
12,CCTACTGGGCCATTCAGAGGTCAATGATCATATG,3.02
13,CGTCCAAGGTCAATGCTAGATCAGTGAAAGCATT,4.19
14,ATCGAAAGGTCGACCAGGTGAGTATACACCGTTT,3.34
15,AGAATGGGGTTACCAAAGATCAGGGAAACGCTTG,4.32
16,CCTACGGGGCCACGAAAGGTCATTGATTCAGTGA,3.88
17,CGTCAAACTTCAACTAAGGTAACGTAAAGCACGC,0.064
18,CCTACTGGGCCACGAAAGGCCATTGATTCAGTGA,1.21
19,GGAACGAGGGCATTCGAGTTCATAGCATGGCGAT,1.33
20,TCGCCTAGGTCATGGGCCAGTATACCACGCGAAC,3.4

row,Sequence,PBM binding z-score
1,AGAATGAGGTTACCAAAGGTCAGGGAAACGCTTG,5.63
2,TAGCCTAGGTCATTCAGGGGCCACTATAGAAAGC,2.83
3,AATACAGGGTCATCGTAGGTCAGAGTACGCACAG,6.38
4,CAAACTAGGTCACAGTGGTCAAAGTCCGTGCGTA,6.97
5,CCTACTGGGTCACGAAAGGTCATTGATTCAGTGA,7.71
6,TCTTGTAGATCAATAGAAGTTAAGAAAGTGCGCT,1.83
7,TACCCTAGGTCATTGGGCCAGTATAGTACGCATC,4.04
8,AGAATGAGGTTAAACGTAGATCAGGGAAGAAAGT,4.04
9,CCGAGTTGGTCAAGGTCACACACGCTATAGGTAC,3.37
10,CCTACTGGACCAAGGTCATTGATCAGTCAAAGCA,2.77
11,CCTAGTTGGTCAAGGTCACATACGCTATAGGTAC,3.43
12,ATCTCTAGGTTAAGATAGTTCAGTGAATGCAAAT,1.66
13,AGAATGAGGTTAAGTTCAGGGAAACAGAATACAT,3.89
14,TAGCCTAGTTCATGCGGGCCAGTATAGTGTCGGC,-0.0482
15,TAGCCTAGGTCATGGGCCAGTGTACCACGCGAAC,3.87
16,ATATGTAGGTTAACTGGGGTCATTCAGACTAGGC,6.61
17,CCTTACGGGTCAAGGTTATAGCCCGGGTGGTACG,4.86
18,CGTCCAAGGTCATATGAGGTCAGTGAAGACAGAT,5.72
19,TAGCCTAGGTCGTTCAGGGGCCAGTATAGAAAGC,0.17
20,TAGCCTAGGTCATGCGGGCCAATATAGTGTCGGC,2.44
